Screening data as filed in PubChem.
BRCA1 expr act: BRCA1 expression activation. MCF7-BRCA1-FFLuc reporter, luminescence, 48 h; response scale: scaled: vehicle 0%, 10 µM genistein 100%. Potency, µM (titrated, usually from 46.1 µM), for inactives: top-dose activation, hits mostly activators. actives 1.1% (n = 380,000). AID 624202; also: potency is read from the fitted curve at half-maximal effect; nearly all actives have a fitted effect of over 80% in size
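Cells: MCF7-BRCA1-FFLuc, 2000/well. Exposure: 48 h, 37 °C, 5% CO2. Read: luminescence, 15 min post-substrate. Controls: genistein 10 microM (maximal activation), DMSO (neutral).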
p53 reactivator: mutant p53 re-activation in reporter cells; H1299 p53-A138V BP100-luciferase reporter, luminescence, 24 h; Potency, µM (highest dose often 92.2 µM), inactives show at the top dose activity change, positive = activation, hits mostly activators; actives 0.063% (n = 320,000); AID 504706; also: potency is read from the fitted curve at half-maximal effect; % of control where 0% means no effect; nearly all actives have a fitted effect of over 45% in size
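H1299 (p53-null), stable ts p53-A138V + BP100-Luc; 1000 cells/well, Opti-MEM/10% FBS; cpd 4 pt, 1:5; 24 h, 37 deg C, 5% CO2; detection reagent 10 min RT; luminescence.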
ELG1 DNA repair: inhibitors of ELG1-dependent DNA repair in HEK293T cells. HEK293T ELG1-luciferase reporter, luminescence, 16 h; DNA damage induced by 5-fluorouridine. Potency, µM (top dose mostly 46.1 µM), for the others: top-dose activity change, negative = inhibition, most hits filed as inhibitors. actives 2.3% (n = 330,000); also: potency is read from the fitted curve at half-maximal effect; % is scaled to controls: 0 for no effect and ±100 for the full control effect; nearly all actives have a fitted effect of over 55% in size
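5-Fluorouridine DNA damage + compound/DMSO, 2,000 cells/well, 16 h, 37 °C/5% CO2. ONE-Glo, 30 min RT, luminescence. Readout = decrease in reporter signal.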
RORg inh: inhibitors of mouse ROR gamma transcriptional activity; actives 5.4% (n = 310,000); Drosophila S2 Gal4-RORgamma UAS-luciferase reporter, 20 h; Potency, µM (series often up to 53.6 µM), for the others: at the top dose activity change, negative = inhibition, usual class: inhibitors; also: potency is read from the fitted curve at half-maximal effect; % is scaled to controls: 0 for no effect and ±100 for the full control effect; nearly all actives have a fitted effect of over 60% in size
Target sequence (P51450 whole entry, looked up, the tested form may be a part): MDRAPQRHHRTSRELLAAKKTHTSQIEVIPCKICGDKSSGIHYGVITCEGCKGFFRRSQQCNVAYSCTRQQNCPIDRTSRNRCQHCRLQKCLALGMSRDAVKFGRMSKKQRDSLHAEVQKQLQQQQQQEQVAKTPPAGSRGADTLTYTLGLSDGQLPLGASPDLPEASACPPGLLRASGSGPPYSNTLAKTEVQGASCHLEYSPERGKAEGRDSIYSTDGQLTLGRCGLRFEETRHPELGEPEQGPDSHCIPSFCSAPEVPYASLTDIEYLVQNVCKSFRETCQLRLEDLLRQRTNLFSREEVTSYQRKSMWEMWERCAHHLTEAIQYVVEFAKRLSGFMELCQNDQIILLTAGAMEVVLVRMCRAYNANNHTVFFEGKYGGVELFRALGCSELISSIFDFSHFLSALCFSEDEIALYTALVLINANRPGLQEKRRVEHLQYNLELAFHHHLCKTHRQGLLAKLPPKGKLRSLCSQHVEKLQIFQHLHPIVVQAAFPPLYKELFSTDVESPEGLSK
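Stable Schneider cell line, Gal4 DNA-binding domain fused to ROR gamma, UAS-luciferase. Cmpd 1 hr RT → CuSO4 700 uM final → 20 hr RT → luciferase reagent 10 min → luminescence.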
VP16 counter: inhibits Gal4-VP16 luciferase reporter, ROR gamma counter-screen; Potency, µM (top dose mostly 53.6 µM), inactives show at the top dose activity, negative = inhibition, hits mostly inhibitors; Drosophila S2 Gal4-VP16 UAS-luciferase, luminescence, 20 h; AID 2546; actives 3.5% (n = 310,000);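 also: Gal4-VP16 expression switched on by copper sulfate through the metallothionein promoter; potency is read from the fitted curve at half-maximal effect; % is scaled to controls: 0 for no effect and ±100 for the full control effect; nearly all actives have a fitted effect of over 50% in size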
Giardia killer: kills Giardia lamblia; AID 540267; actives 0.15% (n = 340,000); Giardia lamblia trophozoite viability; activity change, % at 7.66 µM, hits read low; in the data active = activity change below about -80%; inconclusive = between about -30% and that limit;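 also: parasites exposed to compound for two days anaerobically before the ATP read; % is scaled to controls: 0 for no effect and ±100 for the full control effect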
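Media and compound were dispensed first, then trophozoites at 100 cells/well; plates sat 48 hrs at 37 deg C without oxygen before ATP luminescence reagent was added and read after 15-30 min at room temperature.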
ELG1 FLuc counter: luciferase inhibition in cell-free luciferin readout for ELG1 hits; AID 624247; actives 3% (n = 350); Potency, µM (series often up to 46.1 µM), without a hit: at the top dose activity change, negative = inhibition, hits mostly inhibitors; cell-free firefly luciferase luminescence counter-screen, ViewLux; shares compounds with ELG1 DNA repair; also: potency is read from the fitted curve at half-maximal effect; % is scaled to controls: 0 for no effect and ±100 for the full control effect
ELG1 Luc conf: human ELG1 repair inhibition, luciferase-tagged ELG1 confirmation; shares compounds with ELG1 DNA repair; HEK293T ELG1-luciferase levels, luminescence; cells co-treated with 5-fluorouridine; Potency, µM (doses to about 46.1 µM), without a hit: at the highest dose activity change, negative = inhibition, hits mostly inhibitors; actives 68% (n = 670); AID 624248; also: potency is read from the fitted curve at half-maximal effect; % is scaled to controls: 0 for no effect and ±100 for the full control effect; nearly all actives have a fitted effect of over 55% in size
ELG1-Luc MMS: inhibits ELG1-dependent repair under MMS stimulation in HEK293T cells. shares compounds with ELG1 DNA repair. HEK293T luciferase-tagged ELG1 level, MMS stimulated. Potency, µM (series often up to 46.1 µM), for inactives: at the highest dose activity change, negative = inhibition, actives largely listed as inhibitors. actives 53% (n = 670). AID 624249; also: potency is read from the fitted curve at half-maximal effect; % is scaled to controls: 0 for no effect and ±100 for the full control effect; nearly all actives have a fitted effect of over 60% in size
ELG1 5FU viab: confirmation of ELG1 repair inhibitors: viability with 5FU; 670 tested, under 10 active; cell viability with 5-FU, ELG1-dependent repair; Potency, µM (highest dose often 46.1 µM), for the others: at the top dose activity change, negative = viability loss, usual class: cytotoxic; shares compounds with ELG1 DNA repair;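 also: ELG1-luc HEK293T cells cotreated with 5-fluorouridine at 10 µM final; potency is read from the fitted curve at half-maximal effect; viability measured 16 h after compound addition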
ELG1 MMS viab: confirmation of ELG1 repair inhibitors: viability with MMS | shares compounds with ELG1 DNA repair | Cell viability with MMS, ELG1-dependent DNA repair | Potency, µM (highest dose often 46.1 µM), for the others: at the top dose activity change, negative = viability loss, usual class: cytotoxic | actives 33% (n = 670) | AID 624251;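 also: ELG1-luc HEK293T cells co-treated with 10 µM MMS; potency is read from the fitted curve at half-maximal effect; viability read 16 h after compound addition; % is scaled to controls: 0 for no effect and ±100 for the full control effect; nearly all actives have a fitted effect of over 60% in size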
ELG1 unstim viab: affects unstimulated cell viability, ELG1 hit counter-screen; shares compounds with ELG1 DNA repair; cell viability counter-screen, unstimulated, luminescence; Potency, µM (highest dose often 45.9 µM), inactives show at the highest dose activity change, negative = loss of viability, actives largely listed as cytotoxic; actives 8% (n = 900); AID 624252;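 also: potency is read from the fitted curve at half-maximal effect; compound exposure lasted 16 hours before reading; % is scaled to controls: 0 for no effect and ±100 for the full control effect; nearly all actives have a fitted effect of over 55% in size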
FLuc enzyme: firefly luciferase inhibition counter-screen; shares compounds with ELG1 DNA repair; purified firefly luciferase, luminescence counter-screen; Potency, µM (top dose mostly 57.5 µM), for inactives: at the highest dose activity, negative = inhibition, usual class: inhibitors; actives 10% (n = 350); AID 624253; also: potency is read from the fitted curve at half-maximal effect; % is scaled to controls: 0 for no effect and ±100 for the full control effect
* = called active by the depositor; ? = inconclusive; / = not tested or not shown. A selection: hits, their analogues and other compounds. The true share with any hit is near 7.6%. Unless noted, calls follow the shape of the dose curve; as a rule, active = well fitted curve in the direction sought with a large enough effect; inconclusive = small, poorly fitted or top-dose-only effect, or another doubt; inactive = no such curve, though single readings can be large; an effect the other way counts as inactive or inconclusive.

SMILES	BRCA1 expr act	p53 reactivator	ELG1 DNA repair	RORg inh	VP16 counter	Giardia killer	ELG1 FLuc counter	ELG1 Luc conf	ELG1-Luc MMS	ELG1 5FU viab	ELG1 MMS viab	ELG1 unstim viab	FLuc enzyme
CC(C)(C)OC(=O)NCCCCCNC(=O)c1nc[nH]c1C(=O)NCC(=O)OCc1ccccc1	11.9%	1.3%	2.59µM*	/	/	-3.7	/	7.91µM*	11.2µM*	-17.6%	22.3µM*	17.7µM*	/
COc1ccc(C(=O)c2ccc(Br)cc2)cc1	94.1%	-11.8%	1.16µM*	34.2%	-18.4%	6.1	/	43.4%	0.0%	2.2%	-16.7%	6.6%	/
CCC(C)NC(=O)CSc1nnc(-c2ccoc2C)n1CC1CCCO1 (stereo not drawn)	6.9%	-2.0%	2.5%	5.1%	3.3%	-1.6	/	/	/	/	/	/	/
CCC1CCCCN1CCCNC(=O)c1ccc2nc(N3CCC(C)CC3)sc2c1 (stereo not drawn)	9.0%	?	?	-33.8%	18.1%	4.0	102.2%	/	/	/	/	-11.8%	?
COc1ccc(C(=O)N2CCc3cc(OC)c(OC)cc3C2c2ccc(OC)c(OC)c2)cc1OC (stereo not drawn)	-3.2%	-13.6%	3.66µM*	-35.9%	-2.5%	9.1	/	?	15.4%	?	-12.8%	-19.0%	/
O=C(CCc1nnc2n(Cc3ccc(Cl)cc3)c(=O)c3ccccc3n12)N1CCN(c2ccccn2)CC1	-13.1%	-6.4%	3.66µM*	-2.1%	-2.8%	16.0	/	6.28µM*	22.3µM*	?	?	-10.3%	/
COc1ccccc1-c1ccc(Nc2cccc(C(C)=O)c2)nn1	70.5%	?	18.3%	?	10.6%	1.5	/	/	/	/	/	/	/
CCC(=O)N1CCc2cc(S(=O)(=O)Nc3ccc4c(c3)OCCO4)ccc21	-17.1%	1.0%	?	?	?	1.9	/	/	/	/	/	/	/
CCc1ccccc1NC(=O)CN1CCN(CC(=O)Nc2cc(C)ccc2OC)CC1	-19.1%	4.0%	1.64µM*	34.5%	0.8%	11.9	/	?	2.23µM*	7.1%	2.5µM*	-6.7%	/
Cc1ccccc1NC(=O)Cn1c(O)c(N=NC(=O)c2ccccc2O)c2ccccc21	-11.4%	-1.8%	8.7%	22.9%	?	9.1	/	/	/	/	/	/	/
CSCC[C@H](NC(=O)N1CCn2c1nc1ccccc12)C(=O)NC1CC1	-6.4%	4.8%	5.5%	-16.8%	0.8%	2.5	/	/	/	/	/	/	/
O=C(/C=C1\NC2(CCCC2)Cc2ccccc21)C(=O)N/N=C/c1ccccc1O	-90.1%	?	2.31µM*	-0.9%	-2.4%	16.0	/	?	8.88µM*	0.1%	?	-4.6%	/
CC1C2CCC3C4CC=C5CC(N(C)C)CC[C@@]5(C)C4CC[C@@]32CN1C (stereo partly drawn)	/	/	/	-2.2%	-0.8%	/	/	/	/	/	/	/	/
CC(C)(C)OC(=O)NCCCCCNC(=O)c1ncn(Cc2ccccc2)c1C(=O)NCCCCCNC(=O)OC(C)(C)C	-25.5%	6.0%	4.11µM*	/	/	-4.9	/	7.05µM*	-11.7%	?	?	-7.5%	/
S=c1[nH]nc(-c2ccncc2)n1/N=C/c1cccc2ccccc12	/	-5.6%	1.2%	-9.8%	-8.7%	/	/	/	/	/	/	/	/
O=C(c1ccc(Cl)cc1Cl)c1ncc(C(F)(F)F)cc1Cl	1.6%	-7.6%	11.6%	-0.4%	1.6%	-10.3	/	/	/	/	/	/	/
Cc1ccc(-n2nc(CN3CCOCC3)c(-c3ccccc3)c2N)cc1Cl	-23.8%	-5.9%	1.64µM*	-2.9%	-0.1%	-14.5	/	1.41µM*	17.7µM*	?	25µM*	-1.2%	/
CCCCCN(C)CCC(O)(P(=O)(O)O)P(=O)(O)O	/	/	/	-8.3%	0.0%	/	/	/	/	/	/	/	/
O=C(NC(=S)Nc1ccc(Br)cn1)c1cccnc1	9.2%	15.1%	?	34.1%	3.8%	-1.6	/	/	/	/	/	/	/
OCC1CCN(Cc2cn(Cc3ccccc3)nc2-c2cc3ccccc3o2)CC1	-1.4%	-3.5%	-13.3%	4.4%	-10.8%	1.9	/	/	/	/	/	/	/
Cc1ccc(Nc2nc(-c3ccncc3)nc3ccccc23)cc1	7.1%	-0.6%	2.59µM*	-23.6%	-1.2%	-1.0	42.4%	3.97µM*	18.4%	-1.8%	-14.4%	-18.3%	-10.5%
O=C(COc1ccccc1)NCc1n[nH]c(=S)n1-c1ccccc1	-1.9%	0.4%	10.0%	-27.8%	10.2%	5.7	/	/	/	/	/	/	/
CCn1c(N2CCN(CC(=O)c3c[nH]c4ccccc34)CC2)nc2c1c(=O)[nH]c(=O)n2C	-33.0%	-3.8%	0.0%	?	-6.2%	12.0	16.9%	?	-3.8%	?	-0.5%	-9.2%	1.1%
C=CCn1c(Oc2ccccc2F)nc2c1c(=O)n(C)c(=O)n2C	1.3%	6.0%	4.11µM*	28.0%	-11.3%	-1.2	/	17.7µM*	19.9µM*	?	1.1%	2.5%	/
